In the supplement of paper PMC10732440 one finds progeny production data, which are given here for 20 compounds.

± gives the standard deviation of the averaged measurements.

One experiment has as its system Caenorhabditis elegans N2 infected with Nematocida parisii ERTm1. Briefly: progeny production relative to DMSO uninfected control; higher = more progeny despite microsporidia infection (inhibition of infection with low host toxicity). The conditions noted are these: infection time 6 days; 40 µM. The protocol: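 Bleach-synchronised C. elegans N2 L1 larvae (100 per well) were grown in 96-well plates in K-medium with 5x E. coli OP50 and 15,000 N. parisii spores/uL, plus Pandemic Response Box compound at 100 uM or 40 uM (1% DMSO), for 6 days at 21 C with shaking. Worms were stained with Rose Bengal, scanned on a flatbed scanner and counted with WorMachine. Progeny production is given as % of the DMSO uninfected control (triplicate wells), so higher values mean the compound restores progeny despite infection.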
Compound `Cc1oncc1C(=O)Nc1ccc(C(F)(F)F)cc1` returned a progeny production of 3.59 ± 1.6%.
Consider `O=C(CCCC(F)(F)F)N1CCC(c2nc(-c3nccs3)no2)CC1`, for which the progeny production was 5.21 ± 1.1%.
Take `O=[N+]([O-])c1cn2c(n1)OC[C@@H](OCc1ccc(OC(F)(F)F)cc1)C2`: the progeny production is 7.03 ± 0.77%.
The compound `O=C(Cn1cnc2ccccc2c1=O)Nc1ccccc1` displayed a progeny production of 5.46 ± 4.2%.
`NC(=O)c1cnc2ccc(S(=O)(=O)c3ccccc3)cc2c1Nc1ccc(O)cc1` returned a progeny production of 6.94 ± 3.1%.
On the same count and under the same terms, to `CC(C)c1ccc(COc2cccc(-c3cc([S+](C)[O-])c(C#N)c(=O)[nH]3)c2)cc1` (stereo not given) belongs 2.96 ± 1.6%.
In the case of `Nc1nc(NC2Cc3ccc(F)cc3C2)nc(N2CCCCC2)n1` (stereo not given), the progeny production was determined as 5.65 ± 3.6%.
Take `O=C(CSc1nnc(Br)n1-c1ccc(C2CC2)c2ccccc12)Nc1ccc(C(=O)O)cc1Cl`: the progeny production is 3.49 ± 1.1%.
The compound `O=C(O)c1ccc(-n2nc(-c3ccccc3O)nc2-c2ccccc2O)cc1` registered a progeny production of 4.83 ± 3%.
`O=C(NCc1ccc2c3c(cccc13)C(=O)N2)c1cccs1` registered a progeny production of 6.15 ± 4.4%.
For the compound `OCCC#Cc1nc(-c2ccc(F)cc2)c(-c2ccncc2)n1CCCc1ccccc1`, the progeny production amounted to 5.08 ± 0.6%.
`O=C1NC(=O)C(Br)=C1Br` gave a progeny production of 12.2 ± 12%.
`O=C(O)C[C@H]1CC[C@H](c2ccc(-c3ccc(Nc4ccc(C(F)(F)F)nc4)cn3)cc2)CC1` gave a progeny production of 4.2 ± 3.2%.
On to `Cc1ccc(NC(=O)c2cc(Cl)ccc2O)cc1`, for which the progeny production is 8.65 ± 5.8%.
Compound `CCOC(=O)/C=C/[C@H](C[C@@H]1CCNC1=O)NC(=O)[C@@H](CC(=O)[C@@H](NC(=O)c1cc(C)on1)C(C)C)Cc1ccc(F)cc1` returned a progeny production of 3.79 ± 1.2%.
The compound `Oc1ccc(NCc2ccccc2OCc2ccccc2)cc1` showed a progeny production of 5.72 ± 3.1%.
Consider `CCCCCc1ccc(C(=O)NCCn2cc(CCCCCc3c[nH]c(N)n3)nn2)cc1`, for which the progeny production was 8.32 ± 7.4%.
Regarding `Cc1nc(Nc2ccc(F)cc2)nc(N2CCc3ccccc3C2C)c1C` (stereo not given), the progeny production was 2.7 ± 0.53%.
The compound `CCN(CC)CCn1c(=N)n(CC(O)COc2ccc(Cl)cc2Cl)c2ccccc21` (stereo not given) gave a progeny production of 7.02 ± 2.2%.
On the same count and under the same terms, with `O=C(Nc1nnc(-c2ccc(Cl)cc2)o1)c1nc2ccccc2s1` the figure was 8.93 ± 4.2%.

Still in this experiment, the particulars now being: infection time 6 days; 100 µM.
`Cc1oncc1C(=O)Nc1ccc(C(F)(F)F)cc1`: the progeny production is 6.66 ± 5%.
The compound `O=C(CCCC(F)(F)F)N1CCC(c2nc(-c3nccs3)no2)CC1` registered a progeny production of 8.6 ± 8.7%.
Still for that read-out and setting: to `O=[N+]([O-])c1cn2c(n1)OC[C@@H](OCc1ccc(OC(F)(F)F)cc1)C2` belongs 11.4 ± 5.1%; to `O=C(Cn1cnc2ccccc2c1=O)Nc1ccccc1`, 8.2 ± 5.5%.
Consider `NC(=O)c1cnc2ccc(S(=O)(=O)c3ccccc3)cc2c1Nc1ccc(O)cc1`, for which the progeny production was found to be 17.7 ± 11%.
Turning to `CC(C)c1ccc(COc2cccc(-c3cc([S+](C)[O-])c(C#N)c(=O)[nH]3)c2)cc1` (stereo not given), the progeny production came to 21.4 ± 25%.
`Nc1nc(NC2Cc3ccc(F)cc3C2)nc(N2CCCCC2)n1` (stereo not given) displayed a progeny production of 6.63 ± 4.3%.
For `O=C(CSc1nnc(Br)n1-c1ccc(C2CC2)c2ccccc12)Nc1ccc(C(=O)O)cc1Cl`, the progeny production is 15.1 ± 5.4%.
`O=C(O)c1ccc(-n2nc(-c3ccccc3O)nc2-c2ccccc2O)cc1` showed a progeny production of 16.7 ± 7.4%.
With `O=C(NCc1ccc2c3c(cccc13)C(=O)N2)c1cccs1`, the progeny production worked out at 9.75 ± 6.2%.
The compound `OCCC#Cc1nc(-c2ccc(F)cc2)c(-c2ccncc2)n1CCCc1ccccc1` yielded a progeny production of 16.6 ± 12%.
As to `O=C1NC(=O)C(Br)=C1Br`, the progeny production was 30.7 ± 9.8%.
For `O=C(O)C[C@H]1CC[C@H](c2ccc(-c3ccc(Nc4ccc(C(F)(F)F)nc4)cn3)cc2)CC1`, the progeny production came out at 10.5 ± 6.4%.
In turn, `Cc1ccc(NC(=O)c2cc(Cl)ccc2O)cc1` returned a progeny production of 8.35 ± 5.3%.
Same read-out and setting: to `CCOC(=O)/C=C/[C@H](C[C@@H]1CCNC1=O)NC(=O)[C@@H](CC(=O)[C@@H](NC(=O)c1cc(C)on1)C(C)C)Cc1ccc(F)cc1` belongs 8.56 ± 4.7%.
The compound `Oc1ccc(NCc2ccccc2OCc2ccccc2)cc1` gave a progeny production of 8.25 ± 6.3%.
Take `CCCCCc1ccc(C(=O)NCCn2cc(CCCCCc3c[nH]c(N)n3)nn2)cc1`: the progeny production was determined as 2.61 ± 1.4%.
`Cc1nc(Nc2ccc(F)cc2)nc(N2CCc3ccccc3C2C)c1C` (stereo not given) showed a progeny production of 20.9 ± 25%.
As to `CCN(CC)CCn1c(=N)n(CC(O)COc2ccc(Cl)cc2Cl)c2ccccc21` (stereo not given), the progeny production was found to be 16.5 ± 20%.
Compound `O=C(Nc1nnc(-c2ccc(Cl)cc2)o1)c1nc2ccccc2s1` returned a progeny production of 6.47 ± 3.5%.
